Test [1] can be described thus: qHTS assay to identify small molecule agonists of the TGF-beta/Smad signaling pathway (AID 1346859; active = well fitted activation curve with a large enough effect in the signal ratio in the repeat runs, not every such curve was filed as active; the % refers to the signal ratio; note: series mostly up to about 77 µM). In short, it runs like this: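 HEK 293T cells stably carrying a beta-lactamase reporter driven by the Smad binding element were seeded overnight, exposed to DMSO-dissolved compounds for 5 hr at 37 C, 5% CO2, then loaded with FRET substrate for 2 hr at room temperature.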
For orientation: qHTS replaces the single test concentration by a dilution series.

Test [2] deals with Thyrotropin-releasing hormone receptor (Homo sapiens) (UniProt P34981). In words: qHTS assay to identify small molecule antagonists of the thyrotropin-releasing hormone receptor (TRHR) signaling pathway (AID 1346877; active = well fitted inhibition curve with a large enough effect in the repeat runs, not every such curve was filed as active; note: series mostly up to about 51 µM). In short, it runs like this: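 Antagonism is measured as suppression of the calcium response to 1 nM TRH in TRHR-HEK293 cells that have been dye-loaded for 2 h at 37 °C after overnight plating. Each compound is tested at 15 concentrations in triplicate.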
Thyrotropin-releasing hormone receptor (Homo sapiens), sequence (P34981 whole entry, looked up): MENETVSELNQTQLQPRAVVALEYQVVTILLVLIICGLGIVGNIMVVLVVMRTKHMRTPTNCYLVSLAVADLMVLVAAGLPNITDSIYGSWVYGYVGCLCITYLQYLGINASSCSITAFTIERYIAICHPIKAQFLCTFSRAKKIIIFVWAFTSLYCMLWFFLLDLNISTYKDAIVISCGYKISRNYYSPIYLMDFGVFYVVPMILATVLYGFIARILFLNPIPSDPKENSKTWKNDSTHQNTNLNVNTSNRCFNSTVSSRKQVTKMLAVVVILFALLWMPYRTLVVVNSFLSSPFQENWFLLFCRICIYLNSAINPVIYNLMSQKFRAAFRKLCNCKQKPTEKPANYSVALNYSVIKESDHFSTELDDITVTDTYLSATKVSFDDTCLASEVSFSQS

For test [3] the target is unchanged. The test is described as follows: qHTS assay to identify small molecule agonists of the thyrotropin-releasing hormone receptor (TRHR) signaling pathway (AID 1346891; calls by dose curve; note: potency is the fitted concentration of half-maximal effect; for activation: series mostly up to about 58 µM). In short, it runs like this:
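TRHR-expressing HEK293 cells were plated 18 h at 37 °C/5% CO2, loaded with calcium dye 2 h at 37 °C, then given compound in DMSO; fluorescence was read kinetically for 3 min at 1 s intervals.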

A short description of test [4]: Human pregnane X receptor (PXR) small molecule agonists, qHTS cell viability counter screen (AID 1346977). Note: nearly all actives have a fitted effect of over 50% in size. In short, it runs like this: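 PXR-Luc HepG2 cells in medium with 5% charcoal-stripped FBS were pre-incubated 5hr, then exposed to compounds for 24hr at 37C. Viability was read in the same wells by CellTiter-Fluor fluorescence, reagent added after 23hr with a 1hr incubation.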

A short description of test [5]: Caspase-3/7 induction in HepG2 cells by small molecules, qHTS assay (AID 1346978). Note: nearly all actives have a fitted effect of over 15% in size. In short, it runs like this:
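Wild-type HepG2 cells (2,000/well) were settled 5 h at 37 C, 5% CO2, then exposed to compounds in DMSO for 17 h. Caspase-3/7 activity was read by luminescence 30 min after adding Caspase-Glo 3/7 reagent at room temperature.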

Test [6] in a line: Caspase-3/7 induction in CHO-K1 cells by small molecules, qHTS cell viability counter screen (AID 1346979). Note: nearly all actives have a fitted effect of over 35% in size. In outline:
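Wild-type CHO-K1 cells were seeded at 1,500 per well, rested 5hr at 37 C, then exposed to compounds in DMSO. After 16hr, CellTiter-Fluor reagent was added and fluorescence read 1hr later as the viability measure.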

A short description of test [7]: Caspase-3/7 induction in CHO-K1 cells by small molecules, qHTS assay (AID 1346980). Note: nearly all actives have a fitted effect of over 15% in size. In short, it runs like this:
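Wild-type cells were seeded at 1,500 per well and settled 5 hr at 37 C, 5% CO2, then exposed to DMSO-dissolved compounds for 17 hr. Caspase-Glo 3/7 reagent was added, and luminescence was read after 30min at room temperature.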

A short description of test [8]: Caspase-3/7 induction in HepG2 cells by small molecules, qHTS cell viability counter screen (AID 1346981). Note: series mostly up to about 92 µM; nearly all actives have a fitted effect of over 30% in size. In outline: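 Cell viability is measured as a cytotoxicity counter screen alongside the Caspase-Glo 3/7 readout in identical wells. Wild-type HepG2 cells are treated with test compounds for 16 hr at 37 C before CellTiter-Fluor addition and a 1-hr incubation.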

Test [9] addresses Nuclear receptor subfamily 1 group I member 2 (Homo sapiens) (UniProt O75469). In words: Human pregnane X receptor (PXR) small molecule agonists, qHTS assay (AID 1346982). Note: nearly all actives have a fitted effect of over 35% in size. In short, it runs like this:
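Cells: HepG2 stably carrying PXR-Luc. Medium held 5% charcoal-stripped FBS. Compounds in DMSO added after 5 hr plating, incubated 24 hr, then luminescence quantified with ONE-Glo.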

The target of test [10] is Nuclear receptor subfamily 1 group I member 2 (Rattus norvegicus) (UniProt Q9R1A7). In words: Rat pregnane X receptor (rPXR) activation by small molecules, qHTS assay (AID 1346983). Note: nearly all actives have a fitted effect of over 20% in size. The following applies: rPXR luciferase reporter cells, One-Glo luminescence, 24 h; max activation: active compounds read high. In short, it runs like this:
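Cell-based rPXR luciferase reporter assay, 2,000 cells per well, rested 5hr at 37 C before compound addition in DMSO, then 24 hr at 37 C. One-Glo reagent was added and luminescence read after 30 min at room temperature.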

Test [11] concerns the target Nuclear receptor subfamily 1 group I member 2 (Homo sapiens) (UniProt O75469). In words: CYP3A4 induction through human pregnane X receptor (PXR) by small molecules, qHTS assay (AID 1346984). Note: nearly all actives have a fitted effect of over 40% in size. In outline: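 Quantitative HTS in DPX-2 cells, i.e. HepG2 transfected with PXR response element and CYP3A4-promoter luciferase. Compounds in DMSO incubated 24hr at 37C; then P450-Glo CYP3A4 substrate, 3uM final, 3hr; One-Glo luminescence.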

Test [12] shares this target. In words: Human pregnane X receptor (PXR) activation by small molecules, qHTS assay (AID 1346985). Note: nearly all actives have a fitted effect of over 40% in size. In outline:
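DPX-2 cells (HepG2 co-transfected with a PXR response element and a CYP3A4-promoter luciferase construct) were seeded at 2,000 per well, rested 5 hr at 37C, then exposed to DMSO-dissolved compounds for 24 hr. Activation was read as luciferase luminescence.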

In test [13] the target is Cytochrome P450 2D6 (Homo sapiens) (UniProt P10635). The test is described as follows: Cytochrome P450 Family 2 Subfamily D Member 6 (CYP2D6) small molecule antagonists: luciferase reporter qHTS assay (AID 1671196). Note: series mostly up to about 120 µM; nearly all actives have a fitted effect of over 50% in size. In short, it runs like this:
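Enzyme and proluciferin substrate were first combined with test chemical for 10 min at room temperature. Adding NADPH regeneration solution started a 1 h reaction, stopped with luciferin detection reagent and read by luminescence 20 min later.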
A general note: Reporter assays use an easily measured gene product as a stand-in for the process of interest.

Test [14] concerns the target Cytochrome P450 2C19 (Homo sapiens) (UniProt P33261). The test is described as follows: Cytochrome P450 Family 2 Subfamily C Member 19 (CYP2C19) small molecule antagonists: luciferase reporter qHTS assay (AID 1671197). Note: series mostly up to about 120 µM; nearly all actives have a fitted effect of over 65% in size. In short, it runs like this:
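P450-Glo CYP2C19 system: enzyme-substrate mix with compound 10 min at room temperature, then NADPH regeneration solution, 1 h at 37C. Proluciferin-to-luciferin conversion detected by luminescence after 20 min with detection reagent; ketoconazole as positive control.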

Test [15] deals with Cytochrome P450 2C9 (Homo sapiens) (UniProt P11712). In words: Cytochrome P450 Family 2 Subfamily C Member 9 (CYP2C9) small molecule antagonists: luciferase reporter qHTS assay (AID 1671198). Note: series mostly up to about 120 µM; nearly all actives have a fitted effect of over 50% in size. In outline: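 CYP2C9 activity was measured with a P450-Glo proluciferin substrate. Enzyme–substrate mix was held with compound for 10 min at room temperature, then NADPH regeneration solution was added for 1 h at 37C. Luciferin product was read as luminescence.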
Cytochrome P450 2C9 (Homo sapiens), sequence (P11712 whole entry, looked up): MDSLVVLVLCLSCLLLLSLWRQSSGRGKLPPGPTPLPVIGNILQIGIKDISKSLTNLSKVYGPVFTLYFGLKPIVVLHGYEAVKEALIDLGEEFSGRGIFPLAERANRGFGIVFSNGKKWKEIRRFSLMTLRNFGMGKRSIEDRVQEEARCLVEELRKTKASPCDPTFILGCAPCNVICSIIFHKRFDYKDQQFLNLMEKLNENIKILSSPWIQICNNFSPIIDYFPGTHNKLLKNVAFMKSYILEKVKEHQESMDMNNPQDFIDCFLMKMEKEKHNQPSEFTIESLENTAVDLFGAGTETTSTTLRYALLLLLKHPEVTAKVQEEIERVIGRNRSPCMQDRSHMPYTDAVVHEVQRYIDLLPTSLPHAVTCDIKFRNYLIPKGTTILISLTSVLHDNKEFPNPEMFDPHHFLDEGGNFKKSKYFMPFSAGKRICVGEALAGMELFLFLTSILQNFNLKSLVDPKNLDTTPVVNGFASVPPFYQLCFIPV

In test [16] the target is Cytochrome P450 1A2 (Homo sapiens) (UniProt P05177). In words: Cytochrome P450 Family 1 Subfamily A Member 2 (CYP1A2) small molecule antagonists: luciferase reporter qHTS assay (AID 1671199). Note: series mostly up to about 120 µM; nearly all actives have a fitted effect of over 50% in size. In outline: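 Compounds were incubated with CYP1A2 and a luminogenic proluciferin substrate for 10 min at room temperature before the reaction was started with NADPH regeneration solution. After 1 h, detection reagent was added and light output, proportional to CYP activity, was recorded.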
Cytochrome P450 1A2 (Homo sapiens), sequence (P05177 whole entry, looked up): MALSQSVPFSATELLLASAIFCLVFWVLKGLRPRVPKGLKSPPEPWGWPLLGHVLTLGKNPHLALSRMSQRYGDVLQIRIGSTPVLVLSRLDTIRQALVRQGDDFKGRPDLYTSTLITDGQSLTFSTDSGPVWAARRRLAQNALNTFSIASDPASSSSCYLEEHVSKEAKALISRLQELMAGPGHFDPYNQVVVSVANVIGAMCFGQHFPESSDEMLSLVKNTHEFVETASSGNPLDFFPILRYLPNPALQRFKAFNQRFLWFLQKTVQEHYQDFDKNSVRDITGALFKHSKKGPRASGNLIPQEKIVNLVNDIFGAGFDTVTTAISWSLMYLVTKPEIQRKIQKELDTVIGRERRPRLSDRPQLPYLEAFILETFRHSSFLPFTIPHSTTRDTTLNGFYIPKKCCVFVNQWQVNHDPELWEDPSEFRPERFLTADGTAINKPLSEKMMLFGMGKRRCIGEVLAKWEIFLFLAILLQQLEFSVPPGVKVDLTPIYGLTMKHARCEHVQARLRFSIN

In test [17] the target is Voltage-gated inwardly rectifying potassium channel KCNH2 (Homo sapiens) (UniProt Q12809). In words: Human Ether-a-go-go-Related Gene (hERG) channel small molecule antagonists: fluorescence cell-based qHTS assay (AID 1671200). In short, it runs like this:
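U2OS cells expressing the channel were plated at 1000 cells/well, incubated overnight at 37 C, then loaded with FluxOR II thallium-sensitive dye for 1 h at room temperature in the dark, with a further 10 min at room temperature before stimulation.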
For orientation: hERG is a cardiac potassium channel; its block is linked to QT prolongation.

In test [18] the target is Cytochrome P450 3A4 (Homo sapiens) (UniProt P08684). In words: Cytochrome P450 Family 3 Subfamily A Member 4 (CYP3A4) small molecule antagonists: luciferase reporter qHTS assay (AID 1671201). In short, it runs like this:
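P450-Glo CYP3A4 system with proluciferin substrate; compounds preincubated 10 min RT with enzyme-substrate mix, then NADPH regeneration added for 1 h RT. Detection reagent 20 min, luminescence read as relative luminescence units.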

A number with no mark means an inactive call. Records with an inconclusive call do not appear. The source made the active and inactive calls. Unless noted, calls come from the whole dose curve; as a rule, active = well fitted curve in the direction sought with a large enough effect in the repeat runs; inconclusive = weak or mixed curves; inactive = no such curve, though single readings can be large; an effect the other way counts as inactive or inconclusive.
% is set by controls: 0 for no effect and ±100 for the full control effect.

Cytochrome P450 2D6 (Homo sapiens), sequence (P10635 whole entry, looked up): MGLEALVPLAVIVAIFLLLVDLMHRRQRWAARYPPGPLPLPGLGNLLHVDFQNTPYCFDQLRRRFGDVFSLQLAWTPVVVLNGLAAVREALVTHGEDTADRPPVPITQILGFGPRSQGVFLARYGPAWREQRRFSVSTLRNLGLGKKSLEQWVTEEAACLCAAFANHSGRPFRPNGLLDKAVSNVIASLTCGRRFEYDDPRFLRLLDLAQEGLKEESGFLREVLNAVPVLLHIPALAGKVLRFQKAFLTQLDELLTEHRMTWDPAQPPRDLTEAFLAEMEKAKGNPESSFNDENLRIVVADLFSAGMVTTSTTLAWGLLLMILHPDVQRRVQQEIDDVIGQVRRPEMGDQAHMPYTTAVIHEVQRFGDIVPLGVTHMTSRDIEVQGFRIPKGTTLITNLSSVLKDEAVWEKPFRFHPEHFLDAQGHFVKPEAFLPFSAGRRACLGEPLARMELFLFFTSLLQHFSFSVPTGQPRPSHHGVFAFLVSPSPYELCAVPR
Nuclear receptor subfamily 1 group I member 2 (Homo sapiens), sequence (O75469 whole entry, looked up): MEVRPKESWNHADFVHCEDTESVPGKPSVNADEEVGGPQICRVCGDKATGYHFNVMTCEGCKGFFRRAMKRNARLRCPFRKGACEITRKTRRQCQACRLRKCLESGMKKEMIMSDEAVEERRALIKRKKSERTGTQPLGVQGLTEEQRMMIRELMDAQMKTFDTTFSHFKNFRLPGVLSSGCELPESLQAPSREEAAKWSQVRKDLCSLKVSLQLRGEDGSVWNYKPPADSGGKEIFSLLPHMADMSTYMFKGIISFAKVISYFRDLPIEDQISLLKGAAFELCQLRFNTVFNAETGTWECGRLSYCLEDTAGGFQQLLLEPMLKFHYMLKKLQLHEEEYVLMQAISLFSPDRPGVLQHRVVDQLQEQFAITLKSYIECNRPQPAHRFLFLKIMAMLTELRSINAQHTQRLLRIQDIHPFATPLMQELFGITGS
Cytochrome P450 2C19 (Homo sapiens), sequence (P33261 whole entry, looked up): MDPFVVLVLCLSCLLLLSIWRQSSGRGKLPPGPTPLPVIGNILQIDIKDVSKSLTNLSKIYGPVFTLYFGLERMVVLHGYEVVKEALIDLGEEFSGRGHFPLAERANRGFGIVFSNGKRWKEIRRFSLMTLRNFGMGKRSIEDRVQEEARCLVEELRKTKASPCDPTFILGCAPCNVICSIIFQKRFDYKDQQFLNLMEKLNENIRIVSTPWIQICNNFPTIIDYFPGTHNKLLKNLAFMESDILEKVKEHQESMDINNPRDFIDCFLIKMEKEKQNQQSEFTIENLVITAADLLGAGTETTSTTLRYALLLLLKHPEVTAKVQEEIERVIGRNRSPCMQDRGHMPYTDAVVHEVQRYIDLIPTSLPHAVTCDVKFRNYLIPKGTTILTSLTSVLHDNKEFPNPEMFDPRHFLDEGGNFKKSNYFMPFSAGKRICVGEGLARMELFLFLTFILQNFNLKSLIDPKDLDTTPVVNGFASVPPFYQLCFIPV
Voltage-gated inwardly rectifying potassium channel KCNH2 (Homo sapiens), sequence (Q12809 whole entry, looked up): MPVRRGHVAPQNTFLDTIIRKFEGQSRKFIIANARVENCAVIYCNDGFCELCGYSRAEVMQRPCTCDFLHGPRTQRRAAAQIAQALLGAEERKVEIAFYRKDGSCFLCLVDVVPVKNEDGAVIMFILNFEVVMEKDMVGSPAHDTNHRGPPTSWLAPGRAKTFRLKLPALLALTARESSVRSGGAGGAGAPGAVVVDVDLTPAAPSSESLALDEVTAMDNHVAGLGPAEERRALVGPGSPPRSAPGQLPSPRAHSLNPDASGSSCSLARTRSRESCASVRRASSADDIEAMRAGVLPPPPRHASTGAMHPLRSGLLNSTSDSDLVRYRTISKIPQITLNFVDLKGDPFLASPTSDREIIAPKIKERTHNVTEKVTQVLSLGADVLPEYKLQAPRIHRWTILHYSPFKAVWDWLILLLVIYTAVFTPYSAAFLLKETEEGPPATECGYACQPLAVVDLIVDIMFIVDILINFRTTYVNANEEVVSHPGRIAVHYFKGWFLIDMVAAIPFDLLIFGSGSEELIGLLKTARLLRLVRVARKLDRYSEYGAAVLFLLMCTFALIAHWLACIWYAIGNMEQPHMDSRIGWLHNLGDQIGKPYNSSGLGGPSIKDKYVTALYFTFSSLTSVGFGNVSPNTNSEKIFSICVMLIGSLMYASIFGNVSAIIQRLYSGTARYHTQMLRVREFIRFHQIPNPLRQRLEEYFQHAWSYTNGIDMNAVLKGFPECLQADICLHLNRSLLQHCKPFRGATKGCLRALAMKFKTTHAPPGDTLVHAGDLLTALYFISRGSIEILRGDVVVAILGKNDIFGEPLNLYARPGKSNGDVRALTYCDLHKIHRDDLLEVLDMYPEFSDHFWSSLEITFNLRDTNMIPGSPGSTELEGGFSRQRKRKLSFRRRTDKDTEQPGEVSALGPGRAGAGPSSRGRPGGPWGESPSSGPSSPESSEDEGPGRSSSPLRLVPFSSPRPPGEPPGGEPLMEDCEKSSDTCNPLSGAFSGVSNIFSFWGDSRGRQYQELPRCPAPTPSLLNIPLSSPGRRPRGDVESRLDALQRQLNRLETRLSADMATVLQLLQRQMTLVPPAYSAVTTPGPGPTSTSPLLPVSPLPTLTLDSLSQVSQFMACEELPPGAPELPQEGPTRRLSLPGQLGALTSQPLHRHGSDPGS
Cytochrome P450 3A4 (Homo sapiens), sequence (P08684 whole entry, looked up): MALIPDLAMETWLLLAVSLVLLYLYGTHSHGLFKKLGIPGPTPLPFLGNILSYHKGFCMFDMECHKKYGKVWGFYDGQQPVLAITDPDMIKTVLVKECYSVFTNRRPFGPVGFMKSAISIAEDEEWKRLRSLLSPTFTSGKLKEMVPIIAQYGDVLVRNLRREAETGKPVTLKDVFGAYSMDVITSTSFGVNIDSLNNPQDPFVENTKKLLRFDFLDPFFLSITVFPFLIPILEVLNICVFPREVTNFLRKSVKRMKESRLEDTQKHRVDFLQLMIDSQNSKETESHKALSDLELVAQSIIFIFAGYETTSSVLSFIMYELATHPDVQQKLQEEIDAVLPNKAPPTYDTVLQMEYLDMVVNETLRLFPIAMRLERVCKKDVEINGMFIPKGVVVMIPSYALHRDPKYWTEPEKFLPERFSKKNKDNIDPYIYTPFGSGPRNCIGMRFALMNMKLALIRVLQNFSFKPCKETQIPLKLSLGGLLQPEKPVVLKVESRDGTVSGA
Nuclear receptor subfamily 1 group I member 2 (Rattus norvegicus), sequence (Q9R1A7 whole entry, looked up): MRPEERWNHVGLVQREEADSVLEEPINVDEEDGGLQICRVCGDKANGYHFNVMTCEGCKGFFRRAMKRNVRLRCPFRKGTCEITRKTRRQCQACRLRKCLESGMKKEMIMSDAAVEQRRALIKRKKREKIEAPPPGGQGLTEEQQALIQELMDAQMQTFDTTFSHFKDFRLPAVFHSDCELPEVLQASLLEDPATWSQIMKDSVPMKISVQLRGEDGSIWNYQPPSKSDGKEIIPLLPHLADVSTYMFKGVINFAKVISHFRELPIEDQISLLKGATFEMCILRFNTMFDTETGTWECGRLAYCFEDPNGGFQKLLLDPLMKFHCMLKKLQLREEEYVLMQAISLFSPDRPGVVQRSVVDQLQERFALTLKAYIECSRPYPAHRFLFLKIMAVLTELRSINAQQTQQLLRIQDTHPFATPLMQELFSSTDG

`CNCCc1ccccn1`: the call in test [1], in test [2], in test [4], in test [5], in test [7] and in [8] was inactive. In addition, the call in [11] and in [12] was inactive. The Potency result in test [3], in test [6], in [9], in test [13], in test [14] and in test [15] was “inactive” throughout. Besides, the Potency entry in test [16], in [17] and in [18] was “inactive” throughout. Besides, in test [10], the max activation is -1.65%.
As to `CCc1ncc(C)[nH]1`, the call in test [1], in [2], in [4], in test [5], in test [7] and in test [8] was inactive. In addition, the Potency entry in test [3], in test [6], in [9], in test [13], in test [14] and in test [15] was “inactive” throughout. Besides, the Potency entry in [17] and in test [18] was “inactive” throughout.
For `O=C1c2ccccc2C(=O)N1CO`, the result in test [1], in [2], in test [4], in [5], in test [7] and in test [8] was inactive. Also, the Potency entry in test [3], in [6], in [9], in test [13], in test [14] and in [15] was “inactive” each time. The Potency result in test [17] was “inactive”.
For the compound `C[C@@H]1CC[C@@]2(OC1)O[C@H]1C[C@H]3[C@@H]4CC[C@H]5C[C@@H](O)CC[C@]5(C)[C@H]4CC(=O)[C@]3(C)[C@H]1[C@@H]2C`, the values for the activation in test [1], in test [3] and in test [9] were -4.07% [at 6.97 µM], -0.339% [at 5.23 µM] and -7.1% [at 8.39 µM], respectively. Also, in test [2], the activity, negative = inhibition is 1.5% [at 4.65 µM]. Also, the figures for the activity change, negative = cytotoxicity in test [4], in test [6] and in test [8] were 11.4% [at 8.39 µM], 2.81% [at 8.39 µM] and 6.1% [at 8.39 µM], respectively. Besides, the caspase activation in test [5] was 0.244% [at 8.39 µM]. In test [7], the caspase-3/7 activation is -0.713% [at 8.39 µM]. For the same compound, the max activation in test [10] was -0.0535%. Also, the result in test [11] and in [12] was inactive. Besides, the activity change, negative = inhibition in [14] is 11.3% [at 10.5 µM]; in test [15], 3.54% [at 10.5 µM]; in test [16] it was 10.1% [at 10.5 µM]; in test [17], 3.03% [at 6.97 µM]; in test [18] it was 29.8% [at 10.5 µM].
For the compound `CC/C=C\CCOC(=O)c1ccccc1`, the outcome in test [1], in test [2], in [4], in test [5], in test [7] and in test [8] was inactive. Also, the Potency result in test [3], in test [6], in [9], in test [13], in [14] and in test [15] was “inactive” each time. For the same compound, the Potency entry in test [17] and in test [18] was “inactive” each time.
Regarding `O=S(=O)(O)CC(O)CCl` (centres undefined), the call in test [1], in test [2], in test [4], in test [5], in [7] and in test [8] was inactive. In addition, the Potency entry in test [3], in test [6], in test [9], in test [13], in [14] and in test [15] was “inactive” each time. Besides, the Potency entry in [16], in [17] and in test [18] was “inactive” each time.
Take `C=CC(=O)OCC[N+](C)(C)C`: the result in test [1], in [2], in [4], in test [5], in test [7] and in test [8] was inactive. Moreover, the Potency in test [3] is 1.56 µM (active). Also, the Potency entry in test [6], in test [9], in test [13], in [14], in [15] and in [16] was “inactive” throughout. Moreover, the Potency result in test [17] and in [18] was “inactive” throughout.
As to `CC(=O)SC[C@@H](C)C(=O)N1CCC[C@H]1C(=O)N[C@@H](Cc1ccccc1)C(=O)O`, the call in [1], in test [2], in test [4], in test [5], in test [7] and in test [8] was inactive. In addition, the Potency result in test [3], in test [6], in [9], in [13], in test [14] and in test [15] was “inactive” each time. For the same compound, the Potency entry in test [17] was “inactive”.

These data come from PubChem BioAssay (Tox21).
